# Results reported in PubChem BioAssay (NCI).
# The panel holds about 79,000 compounds, 15% with a hit somewhere; the sample as a whole holds those more often. Values without a mark were called inactive. Activity calls are given as the source filed them. No stated cut-off is given here; in the data, active means growth inhibition above about 70%; inactive means the rest.
# Columns and labels:
# [1] = NCI Yeast Anticancer Drug Screen. Data for the rad52 strain (AID 147);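 further: 0% = growth of vehicle-treated control cultures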; conditions: S. cerevisiae rad52 mutant growth inhibition, stronger effect = higher value
# How it was run: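 Vehicle-treated cultures served as the reference for growth inhibition of compound-exposed yeast bearing a DNA repair mutation.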
# [2] = NCI Yeast Anticancer Drug Screen. Data for the wt1 strain (AID 149);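 further: 0% = growth of vehicle-treated wt1 cultures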; conditions: S. cerevisiae wt1 strain (SPY 50644) growth inhibition, stronger effect = higher value
# How it was run: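 wt1 yeast, compound-treated; % growth inhibition vs vehicle control.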
# [3] = NCI Yeast Anticancer Drug Screen. Data for the rad50EPP+ strain (AID 151);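 further: 0% = growth of vehicle-treated control cultures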; conditions: S. cerevisiae rad50 mutant strain, stronger effect = higher value
# How it was run: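 In this screen, rad50EPP+ yeast were exposed to compounds. Growth inhibition was scored against vehicle-treated controls.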
# [4] = NCI Yeast Anticancer Drug Screen. Data for the mgt1 strain (AID 153); conditions: S. cerevisiae mgt1 mutant growth inhibition, stronger effect = higher value
# How it was run: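 mgt1 strain exposed; growth vs vehicle control recorded as inhibition.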
# [5] = NCI Yeast Anticancer Drug Screen. Data for the rad50 strain (AID 155);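 further: 0% = growth of vehicle-only cultures of the same strain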; conditions: S. cerevisiae rad50 strain growth inhibition, stronger effect = higher value
# How it was run: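 Genetically altered yeast (DNA repair pathway); compound treatment; growth inhibition vs vehicle ctrl.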
# [6] = NCI Yeast Anticancer Drug Screen. Data for the mec2-1 strain (AID 157); conditions: S. cerevisiae mec2-1 strain, stronger effect = higher value
# How it was run: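 Vehicle-treated cultures served as reference for growth inhibition of compound-exposed mec2-1 yeast.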
# [7] = NCI Yeast Anticancer Drug Screen. Data for the rad14 strain (AID 159);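 further: 0% = growth of vehicle-treated control cultures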; conditions: S. cerevisiae rad14 strain growth inhibition, stronger effect = higher value
# How it was run: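 Test compounds were applied to a repair-deficient yeast strain. Its growth was then compared with that of cultures given vehicle alone, and inhibition was expressed relative to those controls.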
# [8] = NCI Yeast Anticancer Drug Screen. Data for the sgs1 mgt1 strain (AID 161);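 further: 0% = growth of cultures given vehicle only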; conditions: S. cerevisiae sgs1 mgt1 strain, stronger effect = higher value
# How it was run: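 Mutant yeast exposed to compound; growth scored against vehicle-only wells.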
# [9] = NCI Yeast Anticancer Drug Screen. Data for the CLN2oe strain (AID 163);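 further: 0% = growth of vehicle-only control cultures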; conditions: S. cerevisiae CLN2oe strain, stronger effect = higher value
# How it was run: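 Inhibition relative to vehicle-treated yeast is reported. Cells: strain with genetic alteration in cell-cycle control, grown with compound.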
# [10] = NCI Yeast Anticancer Drug Screen. Data for the cln2 rad14 strain (AID 165);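 further: 0% = growth equal to vehicle treated cultures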; conditions: S. cerevisiae cln2 rad14 strain, stronger effect = higher value
# How it was run: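 Each compound was tested on cln2 rad14 yeast. Inhibition of growth was calculated against vehicle-exposed controls.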
# [11] = NCI Yeast Anticancer Drug Screen. Data for the bub3 strain (AID 167); conditions: S. cerevisiae bub3 mutant strain, stronger effect = higher value
# How it was run: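 Yeast carrying a defined mutation is treated with each compound, and growth is compared with that of vehicle-exposed cells to give inhibition.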
# [12] = NCI Yeast Anticancer Drug Screen. Data for the wt2 strain (AID 169);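 further: 0% = growth of vehicle-treated yeast cultures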; conditions: S. cerevisiae wt2 strain growth inhibition, stronger effect = higher value
# How it was run: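 Inhibition of yeast growth was determined after compound treatment, normalised to controls receiving only vehicle.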
# [13] = NCI Yeast Anticancer Drug Screen. Data for the mlh1 strain (AID 171);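 further: 0% = growth of vehicle-treated control cultures of the same strain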; conditions: S. cerevisiae mlh1 strain growth inhibition, stronger effect = higher value
# How it was run: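 Vehicle-normalised growth inhibition of a repair- or checkpoint-altered yeast strain following compound treatment.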
# [14] = NCI Yeast Anticancer Drug Screen. Data for the sgs1 strain (AID 173);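 further: 0% = growth of vehicle-only control cultures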; conditions: S. cerevisiae sgs1 mutant, stronger effect = higher value
# How it was run: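 Screen format: yeast with repair or checkpoint alterations, compound exposure, growth read relative to vehicle.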
# [15] = NCI Yeast Anticancer Drug Screen. Data for the mlh1 rad18 strain (AID 175); conditions: S. cerevisiae mlh1 rad18 strain growth inhibition, stronger effect = higher value
# How it was run: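 Vehicle-treated cultures served as the reference for growth inhibition in a yeast strain carrying DNA damage repair alterations exposed to each compound.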
# [16] = NCI Yeast Anticancer Drug Screen. Data for the rad18 strain (AID 177); conditions: S. cerevisiae rad18 mutant growth inhibition, stronger effect = higher value
# How it was run: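 Test articles were incubated with altered yeast defective in DNA damage repair. Results are given as inhibition of growth versus vehicle.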
# [17] = at 5.0 µM (retest, dose inferred, filed as 0.5)
# [18] = at 50.0 µM (retest, dose inferred, filed as 5.0)
compound,measurement,setting,value
C=C1N(C)c2ccc(Cl)cc2C1(C)C,growth inhibition,[1]; at 1.2 µM,-26%
same,growth inhibition,[1]; at 3.7 µM,-25%
same,growth inhibition,[1]; at 11.0 µM,-38%
same,growth inhibition,[1]; at 33.0 µM,-7%
same,growth inhibition,[1]; at 100.0 µM,94% (active)
same,growth inhibition,[2]; at 1.2 µM,-37%
same,growth inhibition,[2]; at 3.7 µM,-28%
same,growth inhibition,[2]; at 11.0 µM,-30%
same,growth inhibition,[2]; at 33.0 µM,-21%
same,growth inhibition,[2]; at 100.0 µM,92% (active)
same,growth inhibition,[3]; at 1.2 µM,-5%
same,growth inhibition,[3]; at 3.7 µM,-7%
same,growth inhibition,[3]; at 11.0 µM,-23%
same,growth inhibition,[3]; at 33.0 µM,-18%
same,growth inhibition,[3]; at 100.0 µM,-6%
same,growth inhibition,[4]; at 1.2 µM,-23%
same,growth inhibition,[4]; at 3.7 µM,0%
same,growth inhibition,[4]; at 11.0 µM,0%
same,growth inhibition,[4]; at 33.0 µM,29%
same,growth inhibition,[4]; at 100.0 µM,97% (active)
same,growth inhibition,[5]; at 1.2 µM,4%
same,growth inhibition,[5]; at 3.7 µM,-22%
same,growth inhibition,[5]; [17],68%
same,growth inhibition,[5]; at 11.0 µM,-26%
same,growth inhibition,[5]; at 33.0 µM,20%
same,growth inhibition,[5]; [18],99% (active)
same,growth inhibition,[5]; at 50.0 µM,88.9% (active)
same,growth inhibition,[5]; at 100.0 µM,94% (active)
same,growth inhibition,[6]; at 1.2 µM,-3%
same,growth inhibition,[6]; at 3.7 µM,4%
same,growth inhibition,[6]; [17],77% (active)
same,growth inhibition,[6]; at 11.0 µM,-8%
same,growth inhibition,[6]; at 33.0 µM,19%
same,growth inhibition,[6]; [18],100% (active)
same,growth inhibition,[6]; at 50.0 µM,90.1% (active)
same,growth inhibition,[6]; at 100.0 µM,96% (active)
same,growth inhibition,[7]; at 1.2 µM,-33%
same,growth inhibition,[7]; at 3.7 µM,-37%
same,growth inhibition,[7]; at 11.0 µM,-23%
same,growth inhibition,[7]; at 33.0 µM,12%
same,growth inhibition,[7]; at 100.0 µM,95% (active)
same,growth inhibition,[8]; [17],-6%
same,growth inhibition,[8]; [18],88% (active)
same,growth inhibition,[9]; at 1.2 µM,-16%
same,growth inhibition,[9]; at 3.7 µM,-31%
same,growth inhibition,[9]; at 11.0 µM,-22%
same,growth inhibition,[9]; at 33.0 µM,4%
same,growth inhibition,[9]; at 100.0 µM,96% (active)
same,growth inhibition,[10]; [17],64%
same,growth inhibition,[10]; [18],86% (active)
same,growth inhibition,[11]; at 1.2 µM,18%
same,growth inhibition,[11]; at 3.7 µM,28%
same,growth inhibition,[11]; [17],-1%
same,growth inhibition,[11]; at 11.0 µM,5%
same,growth inhibition,[11]; at 33.0 µM,28%
same,growth inhibition,[11]; [18],93% (active)
same,growth inhibition,[11]; at 100.0 µM,97% (active)
same,growth inhibition,[12]; at 1.2 µM,-30%
same,growth inhibition,[12]; at 3.7 µM,-30%
same,growth inhibition,[12]; at 11.0 µM,-28%
same,growth inhibition,[12]; at 33.0 µM,-23%
same,growth inhibition,[12]; at 100.0 µM,94% (active)
same,growth inhibition,[13]; at 1.2 µM,-45%
same,growth inhibition,[13]; at 3.7 µM,-43%
same,growth inhibition,[13]; at 11.0 µM,-30%
same,growth inhibition,[13]; at 33.0 µM,3%
same,growth inhibition,[13]; at 100.0 µM,94% (active)
same,growth inhibition,[14]; at 1.2 µM,-24%
same,growth inhibition,[14]; at 3.7 µM,-46%
same,growth inhibition,[14]; at 11.0 µM,-47%
same,growth inhibition,[14]; at 33.0 µM,1%
same,growth inhibition,[14]; at 100.0 µM,92% (active)
same,growth inhibition,[15]; [17],57%
same,growth inhibition,[15]; [18],100% (active)
same,growth inhibition,[15]; at 50.0 µM,88.9% (active)
same,growth inhibition,[16]; at 1.2 µM,-2%
same,growth inhibition,[16]; at 3.7 µM,-18%
same,growth inhibition,[16]; at 11.0 µM,-26%
same,growth inhibition,[16]; at 33.0 µM,15%
same,growth inhibition,[16]; at 100.0 µM,94% (active)
